Active and inactive are the calls of the source.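 How the source made its calls, unless noted: active means inhibition above 20% together with a positive visual image hit; inconclusive means visual image hit but inhibition not above 20%; inactive means no visual image hit.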
How the values were obtained:
[1] = inhibitors of TNFa-induced NFkB p65 translocation, primary screen, imaging, HUVEC, MLSMR starter and 10KST1 sets (AID 438); conditions: HUVEC TNFa-induced p65 nuclear translocation; cell count: measured here: nuclei count (cytotoxicity indicator), at 2.08 µM; inhibition: at 2 µM, stronger effect = higher value, 0% TNFa-plus-vehicle, 100% no-TNFa wells;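 further: compound added about 3h40 before a 20 min TNFalpha stimulation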;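 on inhibition: signal is the nuclear over cytoplasmic p65 intensity ratio per well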
[2] = inhibitors of mutant huntingtin aggregation, primary screen, imaging, exon1htt(103Q)mCFP cells, high-content imaging (AID 483;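 active means visual image review flags a hit and inhibition of aggregation exceeds 20%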;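 further: compound exposure lasted 3 days before fixation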;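 on nuclei count: percent of the per-plate median nuclei count of sample wells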); conditions: exon1htt(103Q)mCFP cell line, aggregate imaging, at 2 µM; inhibition of aggregation: stronger effect = higher value; nuclei count: measured here: cell count, toxicity
[3] = inhibitors of E-selectin induction by TNFa, primary screen, imaging, HUVEC, immunofluorescence, MLSMR starter and 10KST1 sets (AID 487;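 active means visually confirmed hit in the image check and inhibition above 20%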;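 on inhibition: signal is fraction of cell area covered by stained E-selectin grains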;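 on nuclei count: 100% = median nuclei count of all wells on the same plate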); conditions: HUVEC TNFalpha-induced E-selectin immunofluorescence imaging, at 2 µM; inhibition: stronger effect = higher value; nuclei count: measured here: cell number, toxicity
[4] = DUSP6 inhibitors restoring Erk phosphorylation by chemical complementation, primary imaging in DUSP6-transfected HeLa (AID 609;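 active means compounds giving at least 50% inhibition in the cell-based MKP-3 phosphatase rescue imaging test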;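 on inhibition: phospho-Erk level distribution per well compared with pooled transfected vehicle control wells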); conditions: HeLa MKP-3 transfected, phospho-Erk imaging KS statistic, at 10 µM, cells stimulated with TPA for 15 min
[5] = target: Dual specificity protein phosphatase 6 (Homo sapiens) (UniProt Q16828); assay: as above; conditions: HeLa MKP-3 transfected, phospho-Erk imaging KS statistic; at 10 µM; stronger effect = higher value; cells stimulated with TPA for 15 min
[6] = target: Voltage-gated potassium channel subunit beta-2 (Rattus norvegicus) (UniProt P62483); assay: KvBeta enzyme negative modulators, primary screen, biochemical, NADPH fluorescence (AID 622;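 active means fluorescence slope higher than the sample average by over 3 SD, cut at about -0.22 in these data, passing the limit was not always enough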;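 further: slope of raw intensity against log time taken from 70 to 1610 s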); conditions: recombinant KvBeta, 4-cyanobenzaldehyde reduction, at 10 µM, stronger effect = higher value
[7] = target: Voltage-gated potassium channel subunit beta-2 (Rattus norvegicus) (UniProt P62483); assay: KvBeta positive modulators, primary screen, biochemical, NADPH fluorescence (AID 623;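 active means NADPH fluorescence slope more negative than the mean of all samples by about 3 SD, 99.7% confidence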;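 further: fluorescence intensity change per second fitted from 20 to 320 s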); conditions: Recombinant KvBeta, NADPH fluorescence decrease slope, 10 min; at 10 µM; stronger effect = lower value
[8] = target: Alpha-2C adrenergic receptor (Homo sapiens) (UniProt P18825); assay: modulators of alpha2C/GIRK thallium flux, primary screen, cell-based, HEK293 alpha2C/GIRK1/2 (AID 624;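 active means fluorescence slope after compound addition differing from the mean of all screened samples at 99.7% confidence, in either direction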;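 further: slope of fluorescence ratio to pre-addition baseline per second over 15 to 24 s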); conditions: thallium flux BTC fluorescence, at 10 µM, actives lie on both sides
[9] = target: Muscarinic acetylcholine receptor M4 (Homo sapiens) (UniProt P08173); assay: compounds altering M4/GIRK thallium flux, either direction, primary screen, M4 allosteric agonist project, cell-based, HEK293 M4/GIRK, BTC-AM (AID 625;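 active means fluorescence slope after compound addition differing from the mean of all tested samples at 99.7% confidence, mostly higher but some lower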;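 further: thallium influx through GIRK channels coupled to M4 in HEK293 cells with BTC-AM dye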); conditions: at 10 µM, actives lie on both sides
[10] = inhibitors of larval lipid processing in zebrafish, primary screen, whole organism, PED6 fluorescence, gall bladder and intestine (AID 686;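 active means a full or partial loss of lipid-probe fluorescence in the fish gall bladder, intestine or both, judged by eye; inactive means no fluorescence loss, or compound toxic to the fish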;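 further: larvae 5 to 7 days old with five fish per well; signal comes from phospholipase A2 cleavage of quenched PED6 carried via bile; overnight exposure to compound and PED6 before scoring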); conditions: Zebrafish larvae PED6 lipid processing, fluorescence scoring; screened at 20 µM (by protocol)
[11] = inhibitors of Chlamydomonas gravitaxis, primary screen, whole organism, Chlamydomonas reinhardtii, WT vs cilia-less mutant, absorbance, 96-well (AID 463189;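 active means inhibition at or above 50% relative to wild type and mutant plate controls; inactive means inhibition below 50%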;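 further: 0% = wild type cc124 cells in DMSO and 100% = ciliumless bld1 mutant cells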); conditions: OD600 absorbance, 2 days, at 10 µM, stronger effect = higher value
[12] = inhibitors of Sendai virus-induced IRF3 signaling, primary screen, TLR/RLR signaling modifier project, cell-based, Sendai virus stimulus, luciferase, 10K MLSCN set (AID 602276;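 active means inhibition at or above 50% at 10 µM; inactive means inhibition below 50%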;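 further: firefly luciferase from ISG56 promoter only with Renilla not read in this screen; 0% = Sendai virus plus DMSO and 100% = medium plus DMSO without virus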); conditions: HEK293 RL24 IRF3 luciferase reporter, at 10 µM, stronger effect = higher value
[13] = inhibitors of poly I:C-induced TLR3 signaling, primary screen, cell-based, poly I:C stimulus, luciferase, 10K MLSCN set (AID 602277;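 active means inhibition of the reporter signal at or above 50%; inactive means inhibition below 50%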); conditions: HEK293-TLR3 RL24 IRF3 luciferase reporter, at 10 µM, stronger effect = higher value
[14] = measured here: cell density z-score
[15] = measured here: nuclear c-Myc green intensity z-score
[16] = measured here: nuclear pErk red intensity z-score, stronger effect = higher value

Sequence of Voltage-gated potassium channel subunit beta-2 (Rattus norvegicus) (P62483 whole entry, looked up): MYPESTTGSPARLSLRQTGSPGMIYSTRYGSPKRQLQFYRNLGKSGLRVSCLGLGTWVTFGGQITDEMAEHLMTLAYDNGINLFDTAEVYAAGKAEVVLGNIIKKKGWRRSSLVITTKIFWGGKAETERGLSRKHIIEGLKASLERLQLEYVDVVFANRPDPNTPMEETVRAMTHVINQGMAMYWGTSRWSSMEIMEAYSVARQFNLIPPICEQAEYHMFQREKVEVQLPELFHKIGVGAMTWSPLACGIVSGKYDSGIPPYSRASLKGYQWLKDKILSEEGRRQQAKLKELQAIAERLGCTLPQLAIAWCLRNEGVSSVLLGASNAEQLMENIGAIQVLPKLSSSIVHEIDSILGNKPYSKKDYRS
Sequence of Muscarinic acetylcholine receptor M4 (Homo sapiens) (P08173 whole entry, looked up): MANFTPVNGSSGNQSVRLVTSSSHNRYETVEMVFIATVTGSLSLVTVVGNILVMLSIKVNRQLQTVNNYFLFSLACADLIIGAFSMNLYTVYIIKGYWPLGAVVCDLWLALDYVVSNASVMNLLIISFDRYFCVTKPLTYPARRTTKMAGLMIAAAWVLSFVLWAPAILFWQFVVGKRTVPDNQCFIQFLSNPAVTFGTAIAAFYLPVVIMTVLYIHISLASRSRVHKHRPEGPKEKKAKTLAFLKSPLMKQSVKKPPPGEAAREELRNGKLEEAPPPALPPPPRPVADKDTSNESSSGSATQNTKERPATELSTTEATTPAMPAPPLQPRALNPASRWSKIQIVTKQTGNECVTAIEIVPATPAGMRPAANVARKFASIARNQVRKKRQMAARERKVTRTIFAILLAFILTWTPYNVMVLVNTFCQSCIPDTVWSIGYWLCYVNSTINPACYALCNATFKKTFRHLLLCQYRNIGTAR
Sequence of Dual specificity protein phosphatase 6 (Homo sapiens) (Q16828 whole entry, looked up): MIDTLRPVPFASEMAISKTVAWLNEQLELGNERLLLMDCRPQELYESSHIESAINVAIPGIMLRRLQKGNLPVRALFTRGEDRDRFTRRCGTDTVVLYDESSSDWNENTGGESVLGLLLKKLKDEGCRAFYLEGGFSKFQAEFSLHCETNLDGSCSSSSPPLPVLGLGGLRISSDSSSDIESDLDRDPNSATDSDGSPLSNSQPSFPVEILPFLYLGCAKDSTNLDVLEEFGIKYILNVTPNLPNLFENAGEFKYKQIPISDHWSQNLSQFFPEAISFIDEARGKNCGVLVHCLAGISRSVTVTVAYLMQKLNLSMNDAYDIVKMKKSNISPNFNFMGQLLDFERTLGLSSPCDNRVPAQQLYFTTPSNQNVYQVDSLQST
Sequence of Alpha-2C adrenergic receptor (Homo sapiens) (P18825 whole entry, looked up): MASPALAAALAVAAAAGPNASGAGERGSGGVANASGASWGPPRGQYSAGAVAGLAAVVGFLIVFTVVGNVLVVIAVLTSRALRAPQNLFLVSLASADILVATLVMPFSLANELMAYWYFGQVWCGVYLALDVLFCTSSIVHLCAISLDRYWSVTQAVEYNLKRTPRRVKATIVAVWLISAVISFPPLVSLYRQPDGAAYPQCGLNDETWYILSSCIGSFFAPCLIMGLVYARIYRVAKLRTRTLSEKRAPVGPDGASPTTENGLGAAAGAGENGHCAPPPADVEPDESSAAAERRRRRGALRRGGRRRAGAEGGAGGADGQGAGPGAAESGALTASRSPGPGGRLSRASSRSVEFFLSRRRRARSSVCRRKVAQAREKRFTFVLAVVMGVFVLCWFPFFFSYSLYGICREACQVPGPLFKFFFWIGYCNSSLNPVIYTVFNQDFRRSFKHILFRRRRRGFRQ

SMILES: Cc1nnc(SCC(=O)N2CCC(C(N)=O)CC2)s1
- cell count [1]: 423
- inhibition [1]: -2.2% (inactive)
- inhibition of aggregation [2]: -4.3% (inactive)
- nuclei count [2]: 87.6%
- inhibition [3]: -80.5% (inactive)
- nuclei count [3]: 137%
- z-score [4, 14]: -1.3
- z-score [4, 15]: -0.207
- z-score [4, 16]: -0.854
- inhibition [5]: -3.95% (inactive)
- fluorescence slope [6]: -0.418 (inactive)
- NADPH fluorescence slope [7]: -3.7e-05 (inactive)
- slope [8]: 0.00689 (inactive)
- fluorescence slope [9]: 0.00524 (inactive)
- outcome [10]: inactive
- inhibition [11]: 29.5% (inactive)
- inhibition [12]: 7.88% (inactive)
- inhibition [13]: 7.15% (inactive)

SMILES: COc1ccc(/C(O)=C2\C(=O)C(=O)N(c3cc(C)on3)C2c2ccccc2OC)cc1 (configuration not stated)
- cell count [1]: 515
- inhibition [1]: -2.7% (inactive)
- inhibition of aggregation [2]: -8.1% (inactive)
- nuclei count [2]: 103%
- inhibition [3]: -21.7% (inactive)
- nuclei count [3]: 101%
- z-score [4, 14]: 1.8
- z-score [4, 15]: 0.145
- z-score [4, 16]: -0.473
- inhibition [5]: 19.4% (inactive)
- fluorescence slope [6]: -0.469 (inactive)
- NADPH fluorescence slope [7]: -6.5e-05 (inactive)
- slope [8]: 0.00564 (inactive)
- fluorescence slope [9]: 0.0068 (inactive)
- outcome [10]: inactive
- inhibition [11]: -3.34% (inactive)
- inhibition [12]: 8.52% (inactive)
- inhibition [13]: -5.11% (inactive)

SMILES: C/C(=N\O)C(=O)NCCCNCCCN(C)C
- cell count [1]: 609
- inhibition [1]: -2.7% (inactive)
- inhibition of aggregation [2]: -14.3% (inactive)
- nuclei count [2]: 109%
- inhibition [3]: -42% (inactive)
- nuclei count [3]: 115%
- z-score [4, 14]: -1.26
- z-score [4, 15]: 0.664
- z-score [4, 16]: -0.264
- inhibition [5]: -3.95% (inactive)
- fluorescence slope [6]: -0.495 (inactive)
- NADPH fluorescence slope [7]: -5.8e-05 (inactive)
- slope [8]: 0.0053 (inactive)
- fluorescence slope [9]: 0.00686 (inactive)
- outcome [10]: inactive
- inhibition [11]: -5.12% (inactive)
- inhibition [12]: 15.3% (inactive)
- inhibition [13]: 20.9% (inactive)

SMILES: CCN1CCc2c(C#N)c(N3CCOCC3)nc(NCc3ccccc3)c2C1
- cell count [1]: 507
- inhibition [1]: 9.3% (inactive)
- inhibition of aggregation [2]: 4.7% (inactive)
- nuclei count [2]: 80.7%
- inhibition [3]: -218% (inactive)
- nuclei count [3]: 110%
- z-score [4, 14]: 0.377
- z-score [4, 15]: -1.7
- z-score [4, 16]: 2.2
- inhibition [5]: -11.5% (inactive)
- fluorescence slope [6]: -0.484 (inactive)
- NADPH fluorescence slope [7]: -3.1e-05 (inactive)
- slope [8]: 0.00496 (inactive)
- fluorescence slope [9]: 0.00486 (inactive)
- outcome [10]: inactive
- inhibition [11]: 27.4% (inactive)
- inhibition [12]: 10.8% (inactive)
- inhibition [13]: 10.8% (inactive)

SMILES: N#CC1(c2ccccc2)CCC(=NO)CC1 (configuration not stated)
- cell count [1]: 685
- inhibition [1]: -0.6% (inactive)
- inhibition of aggregation [2]: -8% (inactive)
- nuclei count [2]: 102%
- inhibition [3]: 8.8% (inactive)
- nuclei count [3]: 86.8%
- z-score [4, 14]: -0.0727
- z-score [4, 15]: 1.42
- z-score [4, 16]: -0.351
- inhibition [5]: -13.3% (inactive)
- fluorescence slope [6]: -0.461 (inactive)
- NADPH fluorescence slope [7]: -4.5e-05 (inactive)
- slope [8]: 0.00512 (inactive)
- fluorescence slope [9]: 0.00503 (inactive)
- outcome [10]: inactive
- inhibition [11]: -5.88% (inactive)
- inhibition [12]: 10.2% (inactive)
- inhibition [13]: 20.6% (inactive)

SMILES: CCOC(=O)C1CCN(C(C)=C2C(=O)c3ccccc3C2=O)CC1
- cell count [1]: 476
- inhibition [1]: -0.3% (inactive)
- inhibition of aggregation [2]: -15.9% (inactive)
- nuclei count [2]: 104%
- inhibition [3]: -21.4% (inactive)
- nuclei count [3]: 95.3%
- z-score [4, 14]: -0.165
- z-score [4, 15]: 0.853
- z-score [4, 16]: 0.114
- inhibition [5]: 7.73% (inactive)
- fluorescence slope [6]: -0.418 (inactive)
- NADPH fluorescence slope [7]: -3.2e-05 (inactive)
- slope [8]: 0.00587 (inactive)
- fluorescence slope [9]: 0.0035 (inactive)
- outcome [10]: inactive
- inhibition [11]: 25.7% (inactive)
- inhibition [12]: 6.04% (inactive)
- inhibition [13]: 16.6% (inactive)

SMILES: CCN(CC)CCN1C(=O)C(=O)/C(=C(/O)c2c(C)[nH]c(C(=O)OC)c2C)C1c1ccco1 (configuration not stated)
- cell count [1]: 572
- inhibition [1]: -11.8% (inactive)
- inhibition of aggregation [2]: -5.3% (inactive)
- nuclei count [2]: 105%
- inhibition [3]: 26.1% (inactive)
- nuclei count [3]: 120%
- z-score [4, 14]: -1.72
- z-score [4, 15]: 1.35
- z-score [4, 16]: -0.00455
- inhibition [5]: -11.9% (inactive)
- fluorescence slope [6]: -0.473 (inactive)
- NADPH fluorescence slope [7]: -1.4e-05 (inactive)
- slope [8]: 0.00421 (inactive)
- fluorescence slope [9]: 0.00487 (inactive)
- outcome [10]: inactive
- inhibition [11]: 4.53% (inactive)
- inhibition [12]: 4.22% (inactive)
- inhibition [13]: 6.98% (inactive)

SMILES: CCN(CC)C(=O)c1sc2nc(-c3cccs3)cc(-c3cccs3)c2c1N
- cell count [1]: 443
- inhibition [1]: -1.7% (inactive)
- inhibition of aggregation [2]: 0.6% (inactive)
- nuclei count [2]: 90%
- inhibition [3]: -166% (inactive)
- nuclei count [3]: 121%
- z-score [4, 14]: 1.5
- z-score [4, 15]: -1.58
- z-score [4, 16]: -0.775
- inhibition [5]: 9.61% (inactive)
- fluorescence slope [6]: 1.5e-14 (active)
- NADPH fluorescence slope [7]: 0 (inactive)
- slope [8]: 0.00378 (inactive)
- fluorescence slope [9]: -0.00241 (active)
- outcome [10]: active; no signal in gallbladder and intestine
- inhibition [11]: 15.5% (inactive)
- inhibition [12]: 20.8% (inactive)
- inhibition [13]: 23.7% (inactive)

SMILES: Cc1cc(/C=N\O)c(C)n1-c1ccncc1
- cell count [1]: 547
- inhibition [1]: -1.1% (inactive)
- inhibition of aggregation [2]: 7.2% (inactive)
- nuclei count [2]: 92.6%
- inhibition [3]: -50.3% (inactive)
- nuclei count [3]: 120%
- z-score [4, 14]: -0.413
- z-score [4, 15]: 0.337
- z-score [4, 16]: 0.578
- inhibition [5]: 9.82% (inactive)
- fluorescence slope [6]: -0.47 (inactive)
- NADPH fluorescence slope [7]: -0.000127 (inactive)
- slope [8]: 0.00523 (inactive)
- fluorescence slope [9]: 0.00493 (inactive)
- outcome [10]: inactive
- inhibition [11]: 19.4% (inactive)
- inhibition [12]: 20.1% (inactive)
- inhibition [13]: 25.1% (inactive)
